In PubChem BioAssay (NCI) one finds growth data, which are given here for 9 compounds.

Holding throughout (test): NCI-60 one-dose screen, 48 h (100 = growth as untreated, 0 = no growth, -100 = all killed)
What all share (conditions): 10 µM unless noted

Test [1] relates to HCT-15 colon.
In test [2] the test system is HT29 colon.
Test [3] relates to SNB-19 CNS.
In test [4] the test system is U251 CNS.
In test [5] the test system is PC-3 prostate.
The test system of test [6] is SK-MEL-5 melanoma.
The test system of test [7] is UACC-62 melanoma.
Test [8] concerns LOX IMVI melanoma.
Test [9] deals with SK-MEL-28 melanoma.
Test [10] has as its system SK-MEL-2 melanoma.
In test [11] the test system is EKVX NSCLC.
Test [12] concerns SN12C renal.
Test [13] relates to UO-31 renal.
The subject of test [14] is TK-10 renal.
In test [15] the test system is ACHN renal.
Test [16] has as its system CAKI-1 renal.
In test [17] the test system is A498 renal.
Test [18] has as its system MOLT-4 leukemia.
Test [19] concerns CCRF-CEM leukemia.

Compounds without any hit were thinned out: in the full panel of roughly 83,000, 20% have a hit.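 Plates (96-well) were seeded with cells, treated with compound at one concentration, and incubated for 48 hours before percent growth was determined.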 Values without a mark were called inactive. The source made the active and inactive calls. Rule for the calls: active = growth percent below 10; inactive = the rest.

Regarding `c1ccc(Nc2nc(Nc3ccccc3)nc(Nc3ccccc3)n2)cc1`, the growth in test [1] is 82.9%; in [2], 75.3%; in test [3], 98.3%; in test [4], 91.4%; in [5], 79.7%; in test [6] it was 78%. Also, the growth in test [7] is 83%; in [8], 82.7%; in test [9] it was 79%; in [10] it was 85.8%; in test [11], 77.9%; in test [12], 100%. Besides, the growth was 55.5% in test [13]; 74.6% in [14]; 91.9% in [15]; 85% in test [16]; 79% in test [17]; 65.7% in test [18].

In the case of `c1cc(C2=N[C@@H]3c4ccccc4C[C@@H]3O2)nc(C2=N[C@@H]3c4ccccc4C[C@@H]3O2)c1`, the growth is 94.7% in [1]; 105% in [2]; 97.7% in [3]; 101% in [4]; 98.3% in test [5]; 102% in test [6]. Moreover, the growth in [7] is 102%; in [8] it was 97%; in test [9], 108%; in test [10], 103%; in test [11] it was 89.4%; in test [12], 97%. Besides, the growth in test [13] was 94.6%; in test [14], 101%; in test [15] it was 102%; in test [16], 92.4%; in [19], 102%; in [18] it was 106%.

With `O=C1c2c(Cl)c(Cl)c(Cl)c(Cl)c2C(=O)C2(Cl)CC=CCC12Cl` (stereo not given), the growth was -74.2% (active) in [1]; -39.2% (active) in test [2]; 13.5% in test [3]; -30.2% (active) in test [4]; -55.4% (active) in [5]; 57.3% in test [6]. Besides, the growth in [7] is 32.6%; in [8], -84.3% (active); in [9], -58.8% (active); in [10], -49.4% (active); in test [11] it was 98.7%; in test [12], 24.4%. The growth was 17.9% in test [13], -81% (active) in test [15], -15.1% (active) in test [16] and 104% in [17].

Take `CCc1ccc(-c2ccc(=O)n(-c3ccc(S(N)(=O)=O)cc3)n2)cc1`: the growth in [1] was 29.7%; in [2], 11.8%; in test [3] it was 57.6%; in test [4], 35%; in test [5], 35%; in [6], 12.9%. Moreover, the growth in test [7] is 38.5%; in [8] it was 55.1%; in [9], 49.4%; in test [10], 1.5% (active); in [11], 69.1%; in test [12], 58.4%. The growth in test [13] was 38.4%; in [14], 76.8%; in [15] it was 60.3%; in test [16], 36.7%; in test [19], 27.9%; in [18], 16%.

Consider `COc1cc2c(=O)n(C3CCCCCC3)c3c4cc[nH]c4ncc3c2cc1OC`, for which the growth was 62.9% in [1]; 79.9% in [2]; 85.1% in test [3]; 67% in test [4]; 78.1% in test [5]; 87.2% in [6]. For the same compound, the growth in test [7] was 99.9%; in test [8] it was 60.8%; in test [9], 105%; in test [10], 90.3%; in [11], 91.8%; in test [12], 55.6%. The growth in [13] was 81.2%; in [14] it was 96.3%; in [16], 73.7%; in test [17], 24.6%; in test [19], 51.1%; in [18], 40.9%.

In the case of `O=C(NS(=O)(=O)c1ccc2ccccc2c1)n1cc(-c2ccncc2)c(-c2ccc(Cl)c(O)c2)n1`, the growth in [1] is 82.1%; in test [2], 70.3%; in test [3] it was 109%; in test [4] it was 84.5%; in test [5] it was 74.2%; in test [6], 77.5%. Also, the growth in [7] was 15.5%; in test [8], 49.9%; in [9] it was 54.6%; in test [10], -2.83% (active); in test [11], 65.5%; in test [12], 68.8%. Besides, the growth in [13] is 56.4%; in test [15], 49.6%; in test [16] it was 96.2%; in [17] it was 87.7%; in test [19], 74.1%; in test [18] it was 78.9%.

On to `NC1=NC(SCc2ccccc2CCl)c2ncn(Cc3ccccc3CCl)c2N1` (stereo not given), for which the growth is 76.5% in test [1]; 14.4% in [2]; 74.7% in test [3]; 36.8% in test [4]; 78.6% in test [5]; 48.4% in [6]. Besides, the growth in test [7] is 34.2%; in test [8], -80.2% (active); in test [9], 65.2%; in test [10], -4.24% (active); in test [11] it was 77.9%; in test [12] it was 37.8%. Further, the growth in test [13] is 61.3%; in test [14], 56.2%; in test [15] it was 31.8%; in [16], 32.4%; in test [19], 7.36% (active); in test [18] it was 14.5%.

As for `CN(C)c1cccc2c(S(=O)(=O)/N=C(\N)Nc3nc4ccccc4s3)cccc12`, the growth was 42.9% in test [1]; 48.2% in test [2]; 53.6% in test [3]; 55.4% in test [4]; 48.2% in test [5]; 40.5% in test [6]. Also, the growth was 42.8% in test [7]; 51.7% in test [8]; 78.9% in [9]; 15.3% in test [10]; 71.3% in test [11]; 88.4% in test [12]. Further, the growth in test [13] is 56.8%; in [14], 91.4%; in test [15], 84.2%; in [16], 54%; in test [19], 69.1%; in [18] it was 60.6%.

For the compound `N#Cc1c(Nc2ccccc2)nc2n(c1=O)-c1ccccc1Sc1ccccc1-2`, the growth in test [1] is 90.3%; in [2], 84.1%; in test [3], 77.9%; in test [4] it was 89.4%; in [5], 61.3%; in test [6] it was 68.1%. For the same compound, the growth in [7] was 69.1%; in test [8], 83.9%; in [9], 83.8%; in test [10], 86.9%; in test [11], 73%; in test [12] it was 77.7%. The growth in test [13] was 53.4%; in test [14], 105%; in test [15], 68.3%; in [16] it was 70.8%; in [19], 63.4%; in [18], 51.9%.
